Data taken from article PMC4336329 (PLoS ONE, 2015).
Out of some 310,000 compounds screened, about 14,000 (4.5%) showed an effect of 50% or more. The effect is printed as a negative number. Many of the other results were omitted from the sample, so strong results are more common in it than they were.

target: human ether-à-go-go-related gene (hERG) potassium channel (human, UniProt Q12809); assay: primary screen, population patch clamp on CHO cells stably expressing hERG; higher = less effect of the substance
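Note: peak tail current of the secondary pulse compared with the same well before compound.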

Chain of human ether-à-go-go-related gene (hERG) potassium channel (Q12809 whole entry, looked up): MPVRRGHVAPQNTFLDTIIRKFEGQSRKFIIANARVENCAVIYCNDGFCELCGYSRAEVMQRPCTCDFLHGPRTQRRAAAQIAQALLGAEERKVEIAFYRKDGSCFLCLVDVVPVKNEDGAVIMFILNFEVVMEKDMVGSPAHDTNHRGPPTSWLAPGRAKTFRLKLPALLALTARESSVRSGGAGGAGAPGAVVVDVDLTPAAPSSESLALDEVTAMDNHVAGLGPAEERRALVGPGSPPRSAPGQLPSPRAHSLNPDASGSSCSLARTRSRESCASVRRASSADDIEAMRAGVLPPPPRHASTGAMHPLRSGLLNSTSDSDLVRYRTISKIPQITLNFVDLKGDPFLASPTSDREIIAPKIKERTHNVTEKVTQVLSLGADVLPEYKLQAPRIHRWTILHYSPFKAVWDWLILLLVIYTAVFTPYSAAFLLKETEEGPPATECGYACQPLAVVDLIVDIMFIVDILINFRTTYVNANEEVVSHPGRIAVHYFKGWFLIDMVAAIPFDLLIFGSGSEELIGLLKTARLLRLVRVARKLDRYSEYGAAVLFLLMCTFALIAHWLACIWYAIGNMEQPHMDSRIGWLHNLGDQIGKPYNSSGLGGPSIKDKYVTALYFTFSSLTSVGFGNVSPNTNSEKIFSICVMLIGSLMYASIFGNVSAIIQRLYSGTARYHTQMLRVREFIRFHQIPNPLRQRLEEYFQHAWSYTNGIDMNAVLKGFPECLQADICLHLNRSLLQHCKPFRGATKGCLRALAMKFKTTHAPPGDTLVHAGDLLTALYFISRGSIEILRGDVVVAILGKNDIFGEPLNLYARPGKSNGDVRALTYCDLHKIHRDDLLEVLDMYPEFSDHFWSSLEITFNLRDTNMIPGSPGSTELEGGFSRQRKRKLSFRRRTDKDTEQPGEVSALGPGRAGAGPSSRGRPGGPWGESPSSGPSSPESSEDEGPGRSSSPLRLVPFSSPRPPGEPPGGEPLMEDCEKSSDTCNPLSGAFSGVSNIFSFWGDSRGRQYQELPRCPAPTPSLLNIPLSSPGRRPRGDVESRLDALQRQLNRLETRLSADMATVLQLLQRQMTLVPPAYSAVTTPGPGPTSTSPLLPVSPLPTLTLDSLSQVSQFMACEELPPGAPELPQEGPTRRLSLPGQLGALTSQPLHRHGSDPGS

Compared with `O=C(COc1ccccc1)N(Cc1cc2ccccc2[nH]c1=O)CC1CCCO1` (centres unmarked), `O=C(NC1CCC(=O)N(CCOc2ccccc2)CC1)OCc1ccccc1` (centres unmarked) is lower in “hERG current change (%, negative = inhibition) at 10uM” value: -1.24% for the first, -30.2% for the second.

Going from `CCC1(c2ccccc2)NC(=O)N(CC(=O)Nc2ccccc2N2CCCC2)C1=O` (centres unmarked) to `CC1(OC(=O)CCc2ccccc2)C(=O)C=C2C=C3CCCN3C=C2C1=O` (centres unmarked), the “hERG current change (%, negative = inhibition) at 10uM” value falls from 1.38% to -1.36%.

Compared with `O=C(c1cc(-c2cccc(Cl)c2)nc2ccccc12)N1CCCC1`, `COCCNc1nc(-c2ccccc2)nc2ccccc12.Cl` is higher in “hERG current change (%, negative = inhibition) at 10uM” value: -40.2% for the first, -32.5% for the second.

First: CCC(C)NS(=O)(=O)c1ccc(OCC(=O)Nc2ccc3c(c2)OCCO3)cc1 (centres unmarked)
Second: Cc1cccc(NC(=O)CCc2ccc(S(=O)(=O)NC3CCCCC3)cc2)c1
The “hERG current change (%, negative = inhibition) at 10uM” value of the first is lower: -26.3% for the first, 14.4% for the second.

`Cl.Fc1ccccc1COc1ccc(Br)cc1CNCc1ccncc1` and `Cl.Fc1ccccc1COc1ccc(Br)cc1CNCc1cccnc1` are the same in “hERG current change (%, negative = inhibition) at 10uM” value: -70.2% for the first, -70.2% for the second.

First: Cl.Fc1ccc(COc2ccc(Br)cc2CNCc2ccncc2)cc1
Second: Cl.Fc1ccc(COc2ccccc2CNCc2ccncc2)cc1
The “hERG current change (%, negative = inhibition) at 10uM” value of the first is lower: -74.7% for the first, -32.6% for the second.

Compared with `Cl.c1ccc(COc2ccccc2CNCc2cccnc2)cc1`, `Cl.Fc1ccccc1COc1ccccc1CNCc1ccncc1` is lower in “hERG current change (%, negative = inhibition) at 10uM” value: -8.89% for the first, -44% for the second.

First: COc1cc(CNCc2ccncc2)cc(Br)c1OCc1ccccc1F.Cl
Second: Brc1ccc(OCc2ccccc2)c(CNCc2ccncc2)c1.Cl
The “hERG current change (%, negative = inhibition) at 10uM” value of the first is lower: -43.3% for the first, -19.9% for the second.

Going from `CCOc1ccc(Br)cc1CNCc1cccnc1` to `N/C(=N\OC(=O)COc1ccc2ccccc2c1Br)c1cccnc1`, the “hERG current change (%, negative = inhibition) at 10uM” value rises from -10.2% to 12.9%.

Compared with `CCC(NC(=O)c1ccccc1NC(=O)c1ccco1)C(=O)NNC(=O)c1ccncc1` (centres unmarked), `C/C(=N\NC(=O)c1c[nH]c2ccccc12)c1ccc2c(c1)OCO2` is lower in “hERG current change (%, negative = inhibition) at 10uM” value: 8.86% for the first, 1.64% for the second.

Going from `COc1ccc(NC(=O)CCCc2ccc(OC)c(C)c2)cc1` to `COc1ccc(S(=O)(=O)NCCc2cc3ccc(C)c(C)c3[nH]c2=O)cc1`, the “hERG current change (%, negative = inhibition) at 10uM” value rises from 3.93% to 17.2%.

Going from `Cn1nnnc1SCC(=O)NCc1ccc2c(c1)OCO2` to `COc1ccccc1CNC(=O)Cn1c(=O)oc2cc(Cl)ccc21`, the “hERG current change (%, negative = inhibition) at 10uM” value falls from 31.4% to 0.41%.

First: CC(C)c1cc(C(=O)N/N=C/c2cccnc2)cs1
Second: Cc1cc(C)cc(C(=O)OCC(=O)Nc2ncccn2)c1
The “hERG current change (%, negative = inhibition) at 10uM” value of the first is lower: -31.9% for the first, -0.75% for the second.

Compared with `c1coc(CSc2ncnc3c2oc2ccccc23)c1`, `Cc1ccc(-c2nc(NCCN(C)C)c3ccccc3n2)cc1` is lower in “hERG current change (%, negative = inhibition) at 10uM” value: 13.9% for the first, -44.9% for the second.

Going from `COCCN(CCOC)c1nc(-c2ccc([N+](=O)[O-])cc2)nc2ccccc12` to `COCCN(CCOC)c1nc(-c2ccc(Cl)cc2)nc2ccccc12`, the “hERG current change (%, negative = inhibition) at 10uM” value rises from -34.3% to -5.82%.

Compared with `COCCN(CCOC)c1nc(-c2ccccc2)nc2ccccc12`, `COCCN(CCOC)c1nc(-c2ccc(C)cc2)nc2ccccc12.Cl` is higher in “hERG current change (%, negative = inhibition) at 10uM” value: -68.2% for the first, -65.4% for the second.

Going from `O=C(O)C1CC(=O)N(c2ccc(F)c(F)c2)C1` (centres unmarked) to `CCCCOC(=O)C1=C(C)NC(=O)NC1c1ccccc1` (centres unmarked), the “hERG current change (%, negative = inhibition) at 10uM” value falls from 13% to 6.12%.

Going from `O=C(N[C@@H]1CCC(=O)N(CC[C@H](Sc2ccccc2)c2ccccc2)CC1)OCc1ccccc1` to `Cc1ccc(S[C@@H](CCN2CC[C@H](NC(=O)OCc3ccccc3)CCC2=O)c2ccccc2)cc1`, the “hERG current change (%, negative = inhibition) at 10uM” value falls from -24% to -26.1%.

First: [N-]=[N+]=NC[C@H](Cc1ccccc1)N1CC[C@@H](NC(=O)OCc2ccccc2)CCC1=O
Second: N#CC[C@H](Cc1ccccc1)N1CC[C@@H](NC(=O)OCc2ccccc2)CCC1=O
The “hERG current change (%, negative = inhibition) at 10uM” value of the first is lower: -52.5% for the first, -45.1% for the second.

Compared with `O=C(NC1CCC(=O)N(CCSc2ccccc2)CC1)OCc1ccccc1` (centres unmarked), `O=C(N[C@H]1CCC(=O)N(CCSc2ccc(Br)cc2)CC1)OCc1ccccc1` is higher in “hERG current change (%, negative = inhibition) at 10uM” value: -59.2% for the first, -29.2% for the second.

Compared with `O=C(N[C@H]1CCC(=O)N([C@H](CSc2ccccc2)Cc2ccccc2)CC1)OCc1ccccc1`, `COc1ccc(SC[C@H](Cc2ccccc2)N2CC[C@@H](NC(=O)OCc3ccccc3)CCC2=O)cc1` is higher in “hERG current change (%, negative = inhibition) at 10uM” value: -37.6% for the first, -10.2% for the second.

First: Cc1ccc(SC[C@H](C)CN2CC[C@H](NC(=O)OCc3ccccc3)CCC2=O)cc1
Second: Cc1ccc(SCCN2CCC(NC(=O)OCc3ccccc3)CCC2=O)cc1 (centres unmarked)
The “hERG current change (%, negative = inhibition) at 10uM” value of the first is higher: -41.6% for the first, -50.1% for the second.

Compared with `COc1ccc(SCCN2CC[C@@H](NC(=O)OCc3ccccc3)CCC2=O)cc1`, `CC(C)CCN1C(Nc2ccccc2)=NC[C@@H]1Cc1ccccc1` is higher in “hERG current change (%, negative = inhibition) at 10uM” value: -54.4% for the first, -47.9% for the second.

Going from `Cc1cccc(NC(=O)c2ccc3nc(N4CCOCC4)sc3c2)c1C` to `CC(C)CCCN1CCN=C1Nc1ccccc1`, the “hERG current change (%, negative = inhibition) at 10uM” value rises from -34.7% to -3.11%.

Compared with `CCCCCCCN1C(Nc2ccccc2)=NC[C@@H]1CC(C)C`, `CCCCN1C(Nc2ccccc2)=NC[C@@H]1CC(C)C` is higher in “hERG current change (%, negative = inhibition) at 10uM” value: -73.7% for the first, -34.5% for the second.

Compared with `CCC(CC)CN1C(Nc2ccccc2)=NC[C@@H]1CC(C)C`, `CC(C)C[C@H]1CN=C(Nc2ccccc2)N1CC(C)C` is higher in “hERG current change (%, negative = inhibition) at 10uM” value: -58.2% for the first, -3.04% for the second.

Compared with `CC(C)CCCN1C(Nc2ccccc2)=NC[C@@H]1Cc1ccccc1`, `CC(C)CCCN1C(Nc2ccccc2)=NC[C@@H]1CC(C)C` is higher in “hERG current change (%, negative = inhibition) at 10uM” value: -62.3% for the first, -60.1% for the second.

Going from `CC(C)CCN1C(Nc2ccccc2)=NC[C@@H]1CC(C)C` to `CCN1C(Nc2ccccc2)=NC[C@@H]1CC(C)C`, the “hERG current change (%, negative = inhibition) at 10uM” value rises from -33.4% to 3.75%.
